Screening data deposited in PubChem BioAssay by The Scripps Research Institute Molecular Screening Center.
Shown is part of a subset that was picked to be rich in hits.
TTR transcr act = activators of transthyretin transcription; SH-SY5Y TTR promoter Gaussia luciferase, luminescence; 100% = recombinant luciferase protein wells; activation, % at 16.7 µM; actives 1.3% (n = 92,000); AID 1117267;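 active = activation above the mean of all tested compounds plus 3 SD, cut at about 9.5% in these data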;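 note: cells exposed to compounds for one day before reading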
TTR inh HuH7 = counter-screen for TTR activators: TTR transcription inhibitors in HuH7 cells. actives 4% (n = 1,100). AID 1117279. HuH7 TTR promoter-Gaussia luciferase reporter, luminescence. shares compounds with TTR transcr act. inhibition, % at 16.7 µM;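 active = average inhibition above the solvent-only control wells' mean plus 3 SD, cut at about 15% in these data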;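 note: inhibitors lower well luminescence so higher value means more inhibition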
TTR act confirm = human TTR transcription activation, confirmation | AID 1117280 | shares compounds with TTR transcr act | SHSY5Y TTR promoter Gaussia luciferase, luminescence; 100% = purified Lucia enzyme wells, no cells | 1,100 tested, under 10 active | activation, % at 16.7 µM;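 active = mean activation above a set limit taken from the earlier primary screen, cut at about 11% in these data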
Large screens that a line does not name were inactive (follow-up assays come after a bar, where shown).

CCCCC(=O)N[C@H]1CC[C@@]23CCCN2C(=O)CCC[C@H]3[C@H]1C	none
O=C(OCC#CCSc1nnc(-c2cccc3ccccc23)o1)c1ccc(OC(F)F)cc1	none
CCn1c(C(O)c2cccc(OC)c2OC)nc2ccccc21 (centres undefined)	none
COC(=O)c1cnc(Nc2nc(C(N)Cc3ccccc3)cs2)nc1C(F)(F)F (centres undefined)	none
COc1ccc(NC(=O)CSCC(=O)Nc2ccc(S(=O)(=O)N3CCCC3)cc2)cc1	none
COc1cc(NC(=O)c2ccc(OC)c([N+](=O)[O-])c2)ccc1NC(=O)c1ccco1	none
Cc1ccc(-c2cc(C(=O)N/N=C/C=C/c3ccccc3)n[nH]2)s1	TTR transcr act 13 | TTR inh HuH7 inactive | TTR act confirm inactive
COCCn1c(SCC(=O)Nc2cccc(S(N)(=O)=O)c2)nc2ccccc21	none
CCOc1ccc(-c2cc(C(C)=O)c3n(c2=O)CCC3)cc1	none
COc1ccc2[nH]c3c(c2c1)CCN[C@]31C(=O)N(C)c2ccc(Br)cc21	none
COc1cccc(-c2csc(N3CCN(Cc4ccccc4)CC3)n2)c1	TTR transcr act 10.0 | TTR inh HuH7 inactive | TTR act confirm inactive
Cn1nnnc1NCc1cccc(Cl)c1	none
COc1ccc(NC(=O)CCCNS(=O)(=O)c2ccc3[nH]c(=O)oc3c2)cc1OC	none
O=C(N/N=C\C=C\c1ccco1)c1cc(-c2ccc3ccccc3c2)n[nH]1	none
CN(c1ccccc1)S(=O)(=O)c1cccc(NC(=O)CSc2nnc(C3CC3)n2C)c1	none
CN(Cc1ccccc1)C(=O)OCc1cn(Cc2cccc(F)c2)nn1	none
CCCCCC(=O)NC1CCCCN(Cc2ccccc2C)C1=O (centres undefined)	none
Cc1nc(SCc2ccccc2)c([N+](=O)[O-])[nH]1	none
COc1ccccc1N1CCN(C(=O)C(CC(C)C)NC(=O)C2CCCCC2)CC1 (centres undefined)	TTR transcr act 21 | TTR inh HuH7 inactive | TTR act confirm inactive
Cc1cccc(C(=O)NNC(=O)c2ccccc2-n2cccc2)c1	none
Cn1c(CNc2ccccc2F)nc2ccccc21	none
CC(=O)Nc1cccc(-c2csc(N)n2)c1	TTR transcr act 9.7 | TTR inh HuH7 inactive | TTR act confirm inactive
O=C(OCC#CCSc1nnc(-c2c[nH]c3ccccc23)o1)c1ccc(F)cc1	none
CCOC(=O)C1=C(c2ccccc2)NC(=O)NC1c1ccc(OC)cc1 (centres undefined)	none
CCN=C1SC(C(=O)Nc2ccc(Cl)c(Cl)c2)CC(=O)N1CC (centres undefined)	TTR transcr act 20.4 | TTR inh HuH7 inactive | TTR act confirm inactive
Cc1ccc(CNC(=O)O[C@H]2CC[C@@]34CCCN3C(=O)CCC[C@H]4[C@H]2C)o1	none
COc1cc2ccccc2cc1C(=O)NC1CCCC1	none
CCOCCOC(=O)COC(=O)c1ccccc1NC(=O)c1ccccc1	TTR transcr act 12.3 | TTR inh HuH7 inactive | TTR act confirm inactive
CCN1C(=O)[C@H]2[C@H]3CN=C(SCc4ccc(C)cc4)N3[C@@](Cc3ccccc3)(C(=O)OC)[C@H]2C1=O	TTR transcr act 23.7 | TTR inh HuH7 inactive | TTR act confirm inactive
Cc1ccc(NC(=O)CSc2nc(N)cc(=O)[nH]2)cc1S(=O)(=O)N1CCCCCC1	none
C[C@@H]1CCCCO[C@H](CN(C)S(=O)(=O)c2cccs2)[C@H](C)CN([C@@H](C)CO)C(=O)c2cc(NC(=O)NC3CCCCC3)ccc2O1	none
COC(=O)[C@]12C[C@H](CC(=O)NCc3ccccc3)C(=O)N(Cc3ccc4c(c3)OCO4)C1=C[C@H](C(C)C)O[C@@H]2C1CC1	none
COc1cccc(NC(=O)CN2C(=O)NC(CCc3ccccc3)C2=O)c1 (centres undefined)	none
Brc1ccc(-c2c(-c3ccsc3)sc3ccccc23)cn1	none
CC(C)(C)c1ccc(C(=O)Nc2cc(Cl)c(Cl)cc2C(=O)O)cc1	none
O=C(NCc1ccc2c(c1)OCO2)C1CCN(S(=O)(=O)N2CCCCC2)CC1	none
COc1ccc(NC(=O)c2cc(C)cc(C)c2)cc1[N+](=O)[O-]	TTR transcr act 18.6 | TTR inh HuH7 inactive | TTR act confirm inactive
Cn1cccc1CC(=O)N/N=C/C=C/c1ccccc1	none
CCOc1ccc(OCC)c(NC(=O)C2CCCN(C(=O)c3ccc(Cl)cc3)C2)c1 (centres undefined)	TTR transcr act 11 | TTR inh HuH7 inactive | TTR act confirm inactive
O=C(/C=C\N1CCOCC1)c1ccc(Br)cc1	TTR transcr act 11.6 | TTR inh HuH7 inactive | TTR act confirm inactive
COC(=O)[C@]12C[C@H](CC(=O)NCc3cccc(C(F)(F)F)c3)C(=O)N(CCc3ccc(OC)c(OC)c3)C1=C[C@H](C1CCCC1)O[C@@H]2C	none
O=S(=O)(c1ccc(Cl)nc1)N(Cc1ccccc1)Cc1ccccc1	none
Clc1ccc([C@H]2OC[C@@]3(CNCc4ccc5c(c4)OCO5)CS[C@H](c4ccc(Cl)cc4)N23)cc1	none
CC(C)n1nnnc1-c1cccc(Cl)c1	TTR transcr act 12 | TTR inh HuH7 inactive | TTR act confirm inactive
Cc1ccccc1CN1CCCCC(NC(=O)Cc2cccs2)C1=O (centres undefined)	none
O=C(NNC(=S)NC(=O)c1cccs1)c1cccnc1	none
COC(=O)c1cnc(NNC(=O)c2ccc([N+](=O)[O-])cc2)nc1C(F)(F)F	none
Cc1ccc(OCCn2c(CCNC(=O)C3CCCCCC3)nc3ccccc32)cc1	none
COc1ccc(CCNC(=O)c2c(N)[nH]c(C(=O)c3ccccc3)c2-c2ccc(N(C)C)cc2)cc1	none
CCOC(=O)[C@]12CCCC=C1N(Cc1ccc(OC)cc1)C(=O)[C@@H]2CC(=O)NCc1cccc2ccccc12	none
COc1cc(NC(=O)c2ccc3c(c2)OCO3)ccc1NC(=O)C(C)C	TTR transcr act 21
O=C(CN1CCN(Cc2ccc3c(c2)OCO3)CC1)Nc1ccc(F)cc1	none
O=C(O)CCc1nn2c3ccccc3nc2n(CCN2CCCCC2)c1=O	none
CCCCNC(=O)Cn1cnc2c(cnn2-c2ccc(C)c(C)c2)c1=O	none
O=C(NC12CC3CC(CC(C3)C1)C2)c1ccco1	none
Cc1cc(C)nc(SCC(=O)N/N=C/C=C/c2ccccc2)n1	TTR transcr act 13.9 | TTR inh HuH7 inactive | TTR act confirm inactive
CC(C)[C@H](NC(=O)OCc1ccccc1)C(=O)NCc1ccccc1	none
COC(=O)[C@]12C[C@H](CC(=O)NCc3cccc(C(F)(F)F)c3)C(=O)N(Cc3ccco3)C1=C[C@H](COCc1ccccc1)O[C@@H]2C	none
Cc1cc(C)n(CC(=O)Nc2ccccc2)n1	none
O=C(OCC#CCSc1nnc(-c2cccs2)o1)c1ccc(F)cc1	none
COc1ccc(CNC(=O)CN(Cc2ccco2)C(=O)CNS(=O)(=O)c2ccccc2)cc1	none
COc1cccc(NC(=O)N2CCN(c3nc(-c4cccc(OC)c4)cs3)CC2)c1	none
